Bioassay records from PubChem BioAssay.
Sampled rows, rich in hits. Any-hit rate of the full collection: about 2.4%.
ELG1 repair inh = blocks ELG1-dependent DNA repair in HEK293T cells. HEK293T ELG1-luciferase reporter, luminescence, 16 h; DNA damage induced by 5-fluorouridine. Potency, µM (highest dose often 46.1 µM), without a hit: at the highest dose activity change, negative = inhibition, hits mostly inhibitors. 2.3% of 330,000 active; note: % is set by controls: 0 for no effect and ±100 for the full control effect; nearly all actives have a fitted effect of over 55% in size
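Reporter activity after DNA damage by 5-fluorouridine is monitored. Compound-treated cells incubate 16 hr at 37 °C, then ONE-Glo is added for 30 min before luminescence reading.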
PKM2 act = increases activity of human pyruvate kinase M2. AID 1631. 0.34% of 260,000 active. Potency, µM (doses to about 57.5 µM), without a hit: top-dose activation, hits mostly activators. P14618. purified PKM2, Kinase-Glo ATP luminescence, activation; response scale: 0% is enzyme alone, no compound; note: % is set by controls: 0 for no effect and ±100 for the full control effect; nearly all actives have a fitted effect of over 55% in size
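hPK-M2, >95% pure; 0.1 mM ADP / 0.5 mM PEP final; imidazole pH7.2 buffer w/ 7 mM MgCl2, 50 mM KCl; 1 h RT; Kinase-Glo lum. Intermediate enzyme activity for dual inhibitor/activator qHTS.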
Rango dissoc inh = inhibition of RanGTP-driven Rango-importin beta dissociation; 0.071% of 340,000 active; Biochemical FRET Rango-importin beta, RanGTP-induced dissociation; Potency, µM (series often up to 46.1 µM), without a hit: at the top dose activity change, negative = inhibition; AID 540253; O95149+P62826; calls by dose curve; note: % of control where 0% means no effect; nearly all actives have a fitted effect of over 45% in size
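Rango/importin beta premix (0.1/0.25 uM final), PBS + 1 mM DTT + 0.02% Tween-20 + 0.1% BSA; cpd 5 min RT; FRET pre-read; + RanGTP-RCC1 (0.6 uM Ran, 2 mM GTP, 0.2 uM RCC1); 45 min RT; FRET post-read, ex 430, em 486/530 nm.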
Tb PFK block = T. brucei PFK enzyme inhibition | O15648 | T. brucei PFK, ADP-Glo luminescence | Potency, µM (top dose mostly 57.5 µM), for inactives: at the top dose activity, negative = inhibition, actives largely listed as inhibitors | 0.17% of 330,000 active | AID 485367;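 note: 0% = uninhibited 1x PFK enzyme wells and -100% = no-enzyme wells; nearly all actives have a fitted effect of over 60% in size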
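Activity is normalized to no-enzyme wells (full inhibition) and 1.25 nM enzyme wells (no inhibition). Reaction: 0.5 mM F6P, 0.1 mM ATP, 45 min RT, ADP-Glo luminescence; concentration-response curves fitted and classed by quality.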
Tb PGK inh = T. brucei PGK inhibition. PGK/GAPDH coupled, Kinase-Glo luminescence, 60 min. Potency, µM (series often up to 57.5 µM), without a hit: at the top dose activity change, negative = inhibition, usual class: inhibitors. 0.043% of 380,000 active. AID 602233; note: % is set by controls: 0 for no effect and ±100 for the full control effect; nearly all actives have a fitted effect of over 60% in size
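Luminescent ATP detection (Kinase-Glo Plus) follows a 60-minute room-temperature incubation, with wells lacking PGK as controls. Buffer: 100 mM TEA (pH 7.6), 5 mM MgCl2, 0.01% Tween-20. Coupling enzyme GAPDH (100 nM final) supplies unstable 1,3-BPG in-well.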
Rango-impB inh = prevents formation of the Rango-importin beta complex; Q14974; Rango CFP/YFP FRET sensor + importin beta, 45 min; Potency, µM (series often up to 92.2 µM), for inactives: at the highest dose inhibition of complex formation; 0.031% of 340,000 active; AID 540263; calls by dose curve;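 note: 0% = DMSO wells and 100% = buffer wells lacking importin beta; nearly all actives have a fitted effect of over 15% in size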
Target sequence (Q14974 whole entry, looked up): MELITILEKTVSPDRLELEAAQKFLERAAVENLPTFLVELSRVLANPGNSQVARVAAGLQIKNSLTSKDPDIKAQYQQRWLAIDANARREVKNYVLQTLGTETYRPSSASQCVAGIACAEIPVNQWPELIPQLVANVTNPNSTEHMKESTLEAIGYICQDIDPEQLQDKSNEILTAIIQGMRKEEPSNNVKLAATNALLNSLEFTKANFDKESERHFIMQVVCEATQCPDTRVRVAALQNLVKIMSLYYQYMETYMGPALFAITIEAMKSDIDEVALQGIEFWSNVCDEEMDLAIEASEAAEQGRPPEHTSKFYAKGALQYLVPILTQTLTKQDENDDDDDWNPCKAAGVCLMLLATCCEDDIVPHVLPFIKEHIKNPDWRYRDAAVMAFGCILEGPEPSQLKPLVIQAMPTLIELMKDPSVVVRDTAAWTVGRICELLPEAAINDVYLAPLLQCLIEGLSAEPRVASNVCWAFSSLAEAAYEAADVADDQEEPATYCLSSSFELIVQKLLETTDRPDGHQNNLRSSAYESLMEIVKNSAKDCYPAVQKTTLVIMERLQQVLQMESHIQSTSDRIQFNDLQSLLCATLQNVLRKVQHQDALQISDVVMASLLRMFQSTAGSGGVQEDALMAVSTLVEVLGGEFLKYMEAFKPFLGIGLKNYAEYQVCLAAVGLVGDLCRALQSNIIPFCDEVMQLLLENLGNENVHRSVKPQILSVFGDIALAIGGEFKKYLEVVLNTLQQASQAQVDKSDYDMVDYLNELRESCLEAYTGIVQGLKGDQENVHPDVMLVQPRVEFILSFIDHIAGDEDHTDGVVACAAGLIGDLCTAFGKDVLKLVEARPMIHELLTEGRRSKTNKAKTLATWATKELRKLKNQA
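FRET biosensor (snurportin 1 IBB flanked by EYFP and cerulean), 50 nM, with compound 5 min, then 0.125 microM importin beta in PBS, 1 mM DTT, 0.02% Tween-20, 0.1% BSA. CFP/YFP ratio read after 45 min at room temperature; pre-read flags interference.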
ELG1 FLuc counter = luciferase inhibition in cell-free luciferin readout for ELG1 hits. 3% of 350 active. Potency, µM (doses to about 46.1 µM), without a hit: at the top dose activity change, negative = inhibition, actives largely listed as inhibitors. cell-free firefly luciferase luminescence counter-screen, ViewLux. AID 624247. shares compounds with ELG1 repair inh; note: % is set by controls: 0 for no effect and ±100 for the full control effect
ELG1-Luc inh = inhibits ELG1-dependent DNA repair in HEK293T cells, confirmed | 68% of 670 active | HEK293T ELG1-luciferase levels, luminescence; cells co-treated with 5-fluorouridine | Potency, µM (doses to about 46.1 µM), without a hit: at the top dose activity change, negative = inhibition, hits mostly inhibitors | AID 624248 | shares compounds with ELG1 repair inh; note: % is set by controls: 0 for no effect and ±100 for the full control effect; nearly all actives have a fitted effect of over 55% in size
ELG1-Luc MMS = inhibits ELG1-dependent repair under MMS stimulation in HEK293T cells. shares compounds with ELG1 repair inh. 53% of 670 active. HEK293T luciferase-tagged ELG1 level, MMS stimulated. Potency, µM (top dose mostly 46.1 µM), for inactives: top-dose activity change, negative = inhibition, hits mostly inhibitors; note: % is set by controls: 0 for no effect and ±100 for the full control effect; nearly all actives have a fitted effect of over 60% in size
ELG1 5FU viab = confirmation of ELG1 repair inhibitors: viability with 5FU; 670 tested, under 10 active; Potency, µM (top dose mostly 46.1 µM), for inactives: at the top dose activity change, negative = viability loss, most hits filed as cytotoxic; shares compounds with ELG1 repair inh; cell viability with 5-FU, ELG1-dependent repair;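 note: ELG1-luc HEK293T cells cotreated with 5-fluorouridine at 10 µM final; viability measured 16 h after compound addition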
ELG1 MMS viab = confirmation of ELG1 repair inhibitors: viability with MMS. shares compounds with ELG1 repair inh. Cell viability with MMS, ELG1-dependent DNA repair. 33% of 670 active. Potency, µM (series often up to 46.1 µM), without a hit: at the highest dose activity change, negative = viability loss, actives largely listed as cytotoxic. AID 624251;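 note: ELG1-luc HEK293T cells co-treated with 10 µM MMS; viability read 16 h after compound addition; % is set by controls: 0 for no effect and ±100 for the full control effect; nearly all actives have a fitted effect of over 60% in size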
ELG1 unstim viab = affects unstimulated cell viability, ELG1 hit counter-screen; cell viability counter-screen, unstimulated, luminescence; 8% of 900 active; shares compounds with ELG1 repair inh; Potency, µM (series often up to 45.9 µM), inactives show at the highest dose activity change, negative = loss of viability, usual class: cytotoxic;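 note: compound exposure lasted 16 hours before reading; % is set by controls: 0 for no effect and ±100 for the full control effect; nearly all actives have a fitted effect of over 55% in size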
FLuc enzyme = inhibits purified firefly luciferase, counter-screen for ELG1 hits | shares compounds with ELG1 repair inh | purified firefly luciferase, luminescence counter-screen | Potency, µM (titrated, usually from 57.5 µM), inactives show top-dose activity, negative = inhibition, hits mostly inhibitors | 10% of 350 active; note: % is set by controls: 0 for no effect and ±100 for the full control effect
The depositor's hits bear a star; i = inactive; ? = inconclusive; . = no result shown. Unless noted, calls come from the whole dose curve; as a rule, active = well fitted curve in the direction sought with a large enough effect; inconclusive = small, poorly fitted or top-dose-only effect, or another doubt; inactive = no such curve, though single readings can be large; an effect the other way counts as inactive or inconclusive. Potency is the fitted concentration of half-maximal effect.

SMILES	ELG1 repair inh	PKM2 act	Rango dissoc inh	Tb PFK block	Tb PGK inh	Rango-impB inh	ELG1-Luc inh	ELG1-Luc MMS	ELG1 5FU viab	ELG1 MMS viab	ELG1 unstim viab	others
O=C(COc1cccc(Cl)c1)Nc1cc(S(=O)(=O)N2CCOCC2)ccc1N1CCOCC1	?	0%	5%	2%	i	1%	.	.	.	.	.
COc1ccc(/C=C/C(=O)O/N=C(\N)c2ccccn2)cc1OC	?	.	10%	3%	i	1%	.	.	.	.	-9%
O=C(NCCc1ccccc1)C1CCN(c2nc3ccccc3o2)CC1	?	-2%	3%	2%	-9%	-2%	.	.	.	.	.
C[C@H](CO)N1C[C@H](C)[C@@H](CN(C)C(=O)Nc2ccc(C(F)(F)F)cc2)Oc2c(NC(=O)CCC(F)(F)F)cccc2C1=O	1.8µM*	.	-15%	2%	i	7%	3.5µM*	22%	?	9%	-8%
CCOc1cc(NS(=O)(=O)c2ccc(OC)cc2)c(OCC)cc1NC(=O)c1ccco1	?	6%	-15%	0%	-8%	-2%	.	.	.	.	.
COc1cc(C(=O)Nc2ccccc2NC(=O)c2cc(OC)c(OC)c(OC)c2)cc(OC)c1OC	3.3µM*	.	16%	1%	.	1%	3.1µM*	0%	?	10%	?
COc1ccc(OC)c(CNc2ncc(-c3ccc(F)cc3)n2C)c1	3%	-5%	18%	0%	i	4%	.	.	.	.	.
CC(C)NC(=O)Nc1cccc2c1O[C@H](CN(C)C(=O)Nc1ccc(C(F)(F)F)cc1)[C@@H](C)CN([C@H](C)CO)C2=O	1.3µM*	.	-2%	-1%	3%	0%	2.2µM*	15%	?	4%	-2%
CC1(C)Cc2c(c(N3CCOCC3)nc3snc(Br)c23)CO1	16µM*	-5%	1%	-4%	i	-3%	13µM*	?	?	-2%	-2%	ELG1 FLuc counter=3%;FLuc enzyme=4%
Cc1cc(C)c(C(=O)/C=C/C=C/c2ccccc2)c(=O)[nH]1	8%	7%	-21%	-1%	-2%	?	.	.	.	.	.
COc1ccccc1C(=O)C1CCCN(Cc2cccc(OCCO)c2)C1 (stereo not drawn)	-7%	-2%	-10%	-1%	-8%	4%	.	.	.	.	.
CCCn1c(=O)c2c(nc3n2CCCN3Cc2ccccc2)n(C)c1=O	-5%	.	15%	-4%	2%	0%	.	.	.	.	.
COc1ccc(NC(=O)Cc2c(C)n(C(=O)c3ccc(Cl)cc3)c3ccc(OC)cc23)cc1	2.6µM*	-7%	-11%	-1%	1%	1%	18µM*	15%	?	-3%	-3%	ELG1 FLuc counter=22%;FLuc enzyme=2%
CC(C)OC(=O)C1Cc2ccccc2CN1S(=O)(=O)c1cccs1 (stereo not drawn)	-14%	4%	6%	-23%	-6%	-3%	.	.	.	.	.
COc1cc(C(=O)Oc2ccccc2/C=N/NC(=O)c2ccc(C)c(Cl)c2)cc(OC)c1OC	4.6µM*	-1%	30%	0%	2%	3%	2.8µM*	?	?	-11%	-10%
O=C(Cn1cc(S(=O)(=O)N2CCN(c3ccccc3F)CC2)c2ccccc2c1=O)Nc1cccc(C(F)(F)F)c1	.	.	.	.	-1%	.	.	.	.	.	.
O=C(CSCC(=O)N1CCCCC1)Nc1nc(-c2ccc(Cl)s2)cs1	?	5%	-14%	-3%	6%	2%	.	.	.	.	.
COc1ccc(CCNC(=O)CN2c3cccc4cccc(c34)S2(=O)=O)cc1OC	2.6µM*	-2%	?	0%	-9%	0%	?	20%	?	-1%	?
COC(=O)C1CCN(C(=O)[C@H](C)NC(=O)C2CC(=O)N(c3ccc(F)cc3)C2)CC1 (stereo partly drawn)	?	.	9%	-4%	-3%	-1%	.	.	.	.	.
C(=C\c1nc2ccccc2s1)/c1ccc2c(c1)OCO2	.	.	.	.	.	.	.	.	.	.	-17%	ELG1 FLuc counter=20µM*;FLuc enzyme=0.18µM*
CCOc1ccc(NC(=O)CN(C)C(=O)c2cn(-c3ccc(C)cc3)nc2-c2cccc(OC)c2)cc1OCC	.	.	-4%	.	i	-1%	.	.	.	.	.
Cc1nn(-c2ccccc2)c(N2CCCC2)c1/C=N/n1cnc2scc(-c3ccccc3)c2c1=O	13µM*	-6%	-3%	-5%	-11%	-15%	4.5µM*	?	6%	-9%	?	ELG1 FLuc counter=2%;FLuc enzyme=-4%
COc1cc(C)c(NC(=O)c2cc(C3CC3)nc3c2cnn3C(C)C)cc1OC	?	.	-1%	5%	-10%	?	.	.	.	.	.
O=C1NC2(CCCCCC2)C(=O)N1Cc1cccc(Cl)c1	-1%	.	17%	-2%	-7%	1%	.	.	.	.	.
COc1cc(OC)c2c(-c3cccc(-c4ccc(C#N)cc4)c3)cc(=O)oc2c1	4.6µM*	.	-1%	-9%	i	-4%	?	7.9µM*	?	7.1µM*	?
